Inconclusive results are not listed. A number with no mark means an inactive call. Active and inactive are the calls of the source. Calls come from the whole dose curve; as a rule, active = well fitted cell-killing curve with a large enough effect; inconclusive = small, poorly fitted or top-dose-only effect; inactive = flat fitted curve, though single readings scatter.
assay: Cell Viability - LYMP2-020 (AID 986); conditions: series mostly up to 92.2 µM; activity change, negative = viability loss: at the top concentration; note: nearly all actives have a fitted effect of over 55% in size
Source text: NIH Chemical Genomics Center [NCGC]
NIH Molecular Libraries Screening Centers Network [MLSCN]
National Institutes of Environmental Health Sciences [NIEHS]
National Toxicology Program [NTP]
We have developed a 1536-well cell-based assay for quantitative high throughput screening (qHTS) against a number of cell lines to determine in vitro cytotoxicity of small molecules. This particular assay uses a human lymphoblastoid cell line (LYMP2-020) purchased from Coriell Institute for Medical Research.
NCGC Assay Protocol Summary:
The CellTiter-Glo luminescent cell viability assay (Promega) is a homogeneous method to measure the number of viable cells in culture. The end point readout of this assay is based on quantitation of intracellular ATP, an indicator of metabolic activity, using the luciferase reaction. Luciferase catalyzes the oxidation of beetle Luciferin to oxyluciferin and light in the presence of ATP. The luminescent signal is proportional to amount of ATP present.
Using the CellTiter-Glo luminescent cell viability assay, the amount of cellular ATP was measured in the lymphoblastoid cell line with complete culture medium following compound treatment for 24 hours. The assay was performed in opaque white Kalypsys 1536-well plates. In the screen, tetraoctylammonium bromide was used as positive control. Library compounds were measured for their ability to cause acute toxicity in the cell line, as reflected by a decrease in intracellular ATP levels, in a concentration-dependent manner. […] AC50 values were determined from concentration-response data modeled with the standard Hill equation.
qHTS protocol for CellTiter Glo lymphoblastoid cellular assay
[Step] [Parameter] [Value] [Description]
1. Reagent; 5 uL; 2500 lymphoblastoid cells/well
2. Time; 5 hr; 37 C incubation
4. Controls; 23 nL; Tetraoctylammonium bromide 6.4pM to 92 uM
5. Time; 24 hr; 37 C incubation
6. Reagent; 5 uL; CellTiter Glo reagent
7. Time; 30 min; Room Temperature
8. Detection; Luminescence; Viewlux plate reader
Keywords: cell viability, cytotoxicity, lymphoblastoid cell line, luminescence, NTPHTS, NTPHTS_NCGC, NIEHS, DSSTox, MLSMR, MLSCN, NIH Roadmap, qHTS, NCGC
Potency is the fitted concentration of half-maximal effect.

| Structure (SMILES) | Potency | activity change, negative = viability loss |
| --- | --- | --- |
| O=CCCCC=O | 15.8 µM (active) |  |
| O=S(=O)(O)O | inactive |  |
| CC(C)=O |  | -4.43% |
| Cc1ccccc1 | inactive |  |
| CCCCC/C=C\C/C=C\CCCCCCCC(=O)O |  | 0.333% |
| O=C(O)CCC(=O)C(=O)O |  | -4.06% |
| CC1=C(/C=C/C(C)=C/C=C/C(C)=C/CO)C(C)(C)CCC1 | 50.1 µM (active) |  |
| CCCCCCCC(=O)O | inactive |  |
| CC(O)CO (centres undefined) | inactive |  |
| Nc1ccn([C@H]2CS[C@@H](CO)O2)c(=O)n1 |  | -3.36% |
| CCCCCCCC/C=C\CCCCCCCC(=O)O |  | 5.35% |
| CC1=C2[C@@H]([C@H](C)CC[C@H]2/C=C(\C)C(=O)O)[C@H](O)C1 |  | -3.87% |
| IC(I)I |  | -10.7% |
| CCOC(C)=O |  | 12.5% |

Source: PubChem BioAssay (NCATS)
